Measured values published in PubChem BioAssay.
Calls of active or inactive are those of the source.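 Rule for the calls, unless noted: active = inhibition at or above 50% at 10 µM; inactive = inhibition below 50%.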

molecular target: Alpha-2C adrenergic receptor (Homo sapiens) (UniProt P18825); test: modulators of alpha2C/GIRK thallium flux, primary screen, cell-based, HEK293 alpha2C/GIRK1/2 (AID 624;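 active = fluorescence slope after compound addition differing from the mean of all screened samples at 99.7% confidence, in either direction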;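 note: slope of fluorescence ratio to pre-addition baseline per second over 15 to 24 s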); details: thallium flux BTC fluorescence, at 10 µM, actives lie on both sides
Sequence (P18825 whole entry, looked up): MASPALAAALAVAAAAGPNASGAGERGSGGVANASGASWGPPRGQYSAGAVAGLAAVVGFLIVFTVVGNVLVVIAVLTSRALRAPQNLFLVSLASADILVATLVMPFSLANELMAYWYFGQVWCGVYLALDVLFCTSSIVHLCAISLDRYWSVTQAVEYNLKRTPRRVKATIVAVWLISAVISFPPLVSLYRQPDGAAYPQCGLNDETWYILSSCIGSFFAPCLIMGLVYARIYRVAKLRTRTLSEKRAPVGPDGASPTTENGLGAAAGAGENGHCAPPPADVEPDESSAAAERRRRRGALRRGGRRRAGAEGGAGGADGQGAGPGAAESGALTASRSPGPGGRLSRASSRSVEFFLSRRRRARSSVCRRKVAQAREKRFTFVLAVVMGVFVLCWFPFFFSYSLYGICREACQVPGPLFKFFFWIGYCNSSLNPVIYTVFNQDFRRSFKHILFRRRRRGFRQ

slope, inactive:
Cn1c(=O)oc2cc(S(=O)(=O)N3CCN(c4ccccn4)CC3)ccc21 0.00702
CC(=O)c1ccccc1Oc1nc(CN2CCOCC2)nc2scc(-c3cccs3)c12 0.00384
Cc1ccc(NC(=O)CCC(=O)O)cc1F 0.00611
Cc1c(C#N)c2ncnc(-c3ccccc3)c2n1-c1ccccc1 0.00601
O=C(c1ccc(CSCc2ccccc2F)o1)N1CCN(c2ccc(N3CCOCC3)nn2)CC1 0.00478
COc1ccc(N2CCN(C(=O)c3c(-c4ccccc4)noc3C)CC2)cc1 0.00611
Cn1c(=O)[nH]c(=O)c2c1nc(N1CCNCC1)n2CCOc1ccccc1 0.00611
CC1CCCCN1CCNS(=O)(=O)c1ccc2c(c1)oc(=O)n2C (centres undefined) 0.00417
CN1CCN(Cc2nc3c(c(=O)[nH]c(=O)n3C)n2CCc2ccccc2)CC1 0.00646
O=C(c1ccco1)N1CCN(C(=O)c2sccc2-c2ccccc2)CC1 0.0052
CC(C)CN(C(=O)c1ccc(=O)n(C)n1)c1nc2ccccc2s1 0.00541
CCOC(=O)N1CCC(NC(=O)CN2C(=O)CCSc3ccccc32)CC1 0.00644
CCOc1ccc(NC(=O)CN2C(=O)C3CCCN3C2=O)cc1 (centres undefined) 0.00647
COc1ccc(-c2ccc(-c3noc(-c4ccccc4OC)n3)c(OC)n2)cc1 0.00463
Cc1ccc(S(=O)(=O)N2CCN(CCO)CC2)cc1-c1nnc2c3ccccc3c(C)nn12 0.00417
CN(C)c1ccc(NC(=O)c2cc3c(=O)n4ccccc4nc3n2C)cc1 0.00472
Cc1cc(NC(=O)c2cccc(S(=O)(=O)N3CC(c4ccccc4)CC3=O)c2)no1 (centres undefined) 0.00664
CN(CCc1ccccn1)C(=O)CCNC(=O)Cn1cnc2ccccc2c1=O 0.00589
Cc1onc(-c2c(Cl)cccc2Cl)c1C(=O)NCC1CCCO1 (centres undefined) 0.00578
CCOC(=O)C1(c2ccccc2)NC(c2ccc(N(C)C)cc2)C2C(=O)N(C)C(=O)C21 (centres undefined) 0.00476
COc1ccc(C2C(C(=O)Nc3cccnc3)=C(C)Nc3nc(-c4cccs4)nn32)cc1OC (centres undefined) 0.0064
CN(C)S(=O)(=O)Nc1ccc(Br)cc1F 0.00541
CNC(=O)c1ccsc1NC(=O)CN1C(=O)CCC1=O 0.00494
CC(C)C(NC(=O)OCc1ccccc1)C(=O)OCC(=O)NCc1ccco1 (centres undefined) 0.00253

test system: not listed separately; test: inhibitors of Sendai virus-induced IRF3 signaling, primary screen, TLR/RLR signaling modifier project, cell-based, Sendai virus stimulus, luciferase, 10K MLSCN set (AID 602276); details: HEK293 RL24 IRF3 luciferase reporter, at 10 µM, hits give high values;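 note: firefly luciferase from ISG56 promoter only with Renilla not read in this screen; 0% = Sendai virus plus DMSO and 100% = medium plus DMSO without virus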

inhibition, inactive:
CCCCCn1c(CN2CCN(C(=O)c3ccco3)CC2)nc2c1c(=O)n(C)c(=O)n2C 1.47%
Cc1cc(C(=O)COC(=O)C2COc3ccccc3O2)c(C)n1CC1CCCO1 (centres undefined) 6.89%
COC(=O)Oc1c(Br)c(=O)oc2ccccc12 -15.5%
CCOC(=O)CN1CC23C=CC(O2)C(C(=O)Nc2ccc(OCC)cc2)C3C1=O (centres undefined) 7.04%
O=C(Cn1cc2c(n1)CCCC2)NCCc1ccccc1 5.6%
CCCC1(C(=O)OCC)NC(c2ccc(N(C)C)cc2)C2C(=O)N(c3ccc(F)cc3)C(=O)C21 (centres undefined) 8.99%
COC(=O)c1ccc(NC(=O)CN2CCCC2)cc1 9.14%
C=CCc1ccccc1OCCCCN1CCCC1 -11.7%
O=C(NCc1ccc2c(c1)OCO2)c1ccccn1 -23.2%
O=C(CSc1nnc(NC(=O)C2CCC2)s1)NC1CC1 0.495%
CCOC(=O)Cc1nnc2c(Nc3ccc(C)cc3)nc3nonc3n12 23.5%
COc1ccc(C(=O)NCC(=O)NC2=NCCS2)cc1 5.81%
Cc1nc(NC(=O)c2ccccc2)sc1-c1csc(NCc2ccco2)n1 5.26%
COc1ccccc1-c1nnc(SCC(=O)NC2CCCCC2)o1 -1.61%
O=C(CSc1nnnn1-c1ccc(Cl)cc1)NC(=O)Nc1ccc2c(c1)OCCO2 -24.8%
O=C(CCC(=O)c1cccs1)NCc1ccccc1 -1.41%
Cn1c(=O)oc2cc(S(=O)(=O)N3CCN(c4ccccn4)CC3)ccc21 15%
CC(=O)c1ccccc1Oc1nc(CN2CCOCC2)nc2scc(-c3cccs3)c12 7.86%
Cc1ccc(NC(=O)CCC(=O)O)cc1F 16.4%
Cc1c(C#N)c2ncnc(-c3ccccc3)c2n1-c1ccccc1 15.3%
O=C(c1ccc(CSCc2ccccc2F)o1)N1CCN(c2ccc(N3CCOCC3)nn2)CC1 4.73%
COc1ccc(N2CCN(C(=O)c3c(-c4ccccc4)noc3C)CC2)cc1 -19.4%
Cn1c(=O)[nH]c(=O)c2c1nc(N1CCNCC1)n2CCOc1ccccc1 -11.6%
CC1CCCCN1CCNS(=O)(=O)c1ccc2c(c1)oc(=O)n2C (centres undefined) 15.8%
CN1CCN(Cc2nc3c(c(=O)[nH]c(=O)n3C)n2CCc2ccccc2)CC1 3.33%
O=C(c1ccco1)N1CCN(C(=O)c2sccc2-c2ccccc2)CC1 -5.94%
CC(C)CN(C(=O)c1ccc(=O)n(C)n1)c1nc2ccccc2s1 -18.6%
CCOC(=O)N1CCC(NC(=O)CN2C(=O)CCSc3ccccc32)CC1 4.21%
CCOc1ccc(NC(=O)CN2C(=O)C3CCCN3C2=O)cc1 (centres undefined) 3.2%
COc1ccc(-c2ccc(-c3noc(-c4ccccc4OC)n3)c(OC)n2)cc1 -0.193%
Cc1ccc(S(=O)(=O)N2CCN(CCO)CC2)cc1-c1nnc2c3ccccc3c(C)nn12 3.73%
CN(C)c1ccc(NC(=O)c2cc3c(=O)n4ccccc4nc3n2C)cc1 1.6%
Cc1cc(NC(=O)c2cccc(S(=O)(=O)N3CC(c4ccccc4)CC3=O)c2)no1 (centres undefined) 8.54%
CN(CCc1ccccn1)C(=O)CCNC(=O)Cn1cnc2ccccc2c1=O 13.8%
Cc1onc(-c2c(Cl)cccc2Cl)c1C(=O)NCC1CCCO1 (centres undefined) -10.3%
CCOC(=O)C1(c2ccccc2)NC(c2ccc(N(C)C)cc2)C2C(=O)N(C)C(=O)C21 (centres undefined) 14.4%
COc1ccc(C2C(C(=O)Nc3cccnc3)=C(C)Nc3nc(-c4cccs4)nn32)cc1OC (centres undefined) 7.94%
CN(C)S(=O)(=O)Nc1ccc(Br)cc1F 8.09%
CNC(=O)c1ccsc1NC(=O)CN1C(=O)CCC1=O 6.37%
CC(C)C(NC(=O)OCc1ccccc1)C(=O)OCC(=O)NCc1ccco1 (centres undefined) 0.314%
